IL1B secr inh: blocks inflammasome-driven IL-1 beta release | activity change, % at 57.5 µM | 360,000 compounds, 4.7% hits | THP-1 LPS/ATP IL-1B secretion, AlphaLISA, 16 h; active compounds read low; in the data active = activity change below about -50%; inconclusive = mostly about -30% to -49%; also: % is scaled to controls: 0 for no effect and ±100 for the full control effect
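THP-1 cells pretreated 1 hr with compounds (up to 57.5 uM final), then stimulated with LPS (250 ng/mL final) plus ATP (1.25 mM final); secreted IL-1B measured by AlphaLISA after 16 hr, decreased signal indicating inhibition.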
TDP1 inh: blocks human tyrosyl-DNA phosphodiesterase 1; Potency, µM (titrated, usually from 130 µM), without a hit: top-dose activity change, negative = inhibition, hits mostly inhibitors; AID 485290; Q9NUW8; recombinant TDP1, AlphaScreen DNA substrate cleavage; 350,000 compounds, 0.28% hits; also: potency is read from the fitted curve at half-maximal effect; % is scaled to controls: 0 for no effect and ±100 for the full control effect; nearly all actives have a fitted effect of over 40% in size
Target sequence (Q9NUW8 whole entry, looked up): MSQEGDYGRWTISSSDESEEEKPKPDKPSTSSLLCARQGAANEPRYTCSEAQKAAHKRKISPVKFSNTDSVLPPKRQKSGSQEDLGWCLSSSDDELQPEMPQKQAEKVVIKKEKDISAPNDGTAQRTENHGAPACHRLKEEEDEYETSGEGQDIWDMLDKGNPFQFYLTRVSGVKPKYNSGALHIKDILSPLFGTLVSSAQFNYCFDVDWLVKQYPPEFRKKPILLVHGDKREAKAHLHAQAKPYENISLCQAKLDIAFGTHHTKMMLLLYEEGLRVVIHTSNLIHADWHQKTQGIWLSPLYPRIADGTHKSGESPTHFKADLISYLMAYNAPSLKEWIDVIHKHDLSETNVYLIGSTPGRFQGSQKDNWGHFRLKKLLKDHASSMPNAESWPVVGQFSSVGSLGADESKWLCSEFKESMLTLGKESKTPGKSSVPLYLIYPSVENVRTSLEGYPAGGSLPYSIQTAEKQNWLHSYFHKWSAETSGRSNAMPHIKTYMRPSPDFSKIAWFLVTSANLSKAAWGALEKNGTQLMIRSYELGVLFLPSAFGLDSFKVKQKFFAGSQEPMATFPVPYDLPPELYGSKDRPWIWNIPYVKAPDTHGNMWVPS
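E. coli-derived human Tdp1, 1 nM final. Cpd preinc 15 min RT; substrate 15 nM final, 5 min RT; AS bead mix 10 ug/ml final, 10 min RT. Signal loss = tyrosine-FITC cleavage. No-enzyme wells = max signal.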
DT40 TDP1 no CPT: qHTS for Inhibitors of human tyrosyl-DNA phosphodiesterase 1 (TDP1): qHTS in cells in absence of CPT. DT40 Tdp1-/- hTDP1 cells, no CPT, ATP luminescence, 48 h. 420,000 compounds, 15% hits. Potency, µM (series often up to 46.2 µM), without a hit: at the top dose activity change, negative = growth inhibition, most hits filed as inhibitors; also: potency is read from the fitted curve at half-maximal effect; % is scaled to controls: 0 for no effect and ±100 for the full control effect; nearly all actives have a fitted effect of over 55% in size
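No-CPT arm: Tdp1-/-;hTDP1 DT40 cells (400/well) plus compounds, incubated ≥48 hr at 37 °C. Readout CellTiter-Glo luminescence.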
DT40 TDP1 CPT: DT40-hTDP1 cell growth loss with CPT; chicken DT40 Tdp1-/-;hTDP1 cells + 20 nM CPT, ATP luminescence, 48 h; Potency, µM (series often up to 46.2 µM), for the others: at the highest dose activity change, negative = growth inhibition, actives largely listed as inhibitors; 420,000 compounds, 12% hits; also: potency is read from the fitted curve at half-maximal effect; % is scaled to controls: 0 for no effect and ±100 for the full control effect; nearly all actives have a fitted effect of over 55% in size
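Chicken DT40 Tdp1-/- cells complemented with human TDP1, 400 cells/well, exposed to compounds plus 20 nM camptothecin for at least 48 h at 37 C; viability read as ATP content by CellTiter-Glo luminescence.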
TGFb SMAD3 inh: inhibitors of TGF-b signaling | 410,000 compounds, 1.2% hits | Potency, µM (top dose mostly 46.1 µM), for the others: top-dose activity, negative = inhibition, most hits filed as inhibitors | HepG2 CAGA-GFP TGF-b/SMAD3 reporter, GFP fluorescence, 18 h; TGF-beta stimulated, 500 pg/mL final; also: potency is read from the fitted curve at half-maximal effect; % is scaled to controls: 0 for no effect and ±100 for the full control effect; nearly all actives have a fitted effect of over 65% in size
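Smad-responsive CAGA-GFP expression was quantified in HEPG2 cells exposed to compounds and 500 pg/mL final TGF-beta for 18 h at 37 degrees C; unstimulated wells defined full inhibition.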
HepG2 viability: kills HepG2 cells in TGF-b inhibitor counter-screen; HepG2 CAGA-GFP viability, ATP luminescence, 18 h; Potency, µM (doses to about 46.1 µM), for inactives: top-dose activity change, negative = cytotoxicity, actives largely listed as cytotoxic; 410,000 compounds, 0.76% hits; AID 588856; also: potency is read from the fitted curve at half-maximal effect
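HepG2 CAGA-GFP cells (1000/well, DMEM with 1% FBS) received compound, then TGF-beta at 500 pg/mL final, and were incubated 18 hours at 37 degrees C. Viability was read by CellTiter-Glo luminescence. Media-only wells were set as complete cell-killing and DMSO as no toxicity.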
The depositor's hits bear a star; i = inactive; u = inconclusive; x = no result given; [ ] = remark or other dose. Compounds with a hit are over-represented: about 18% of the library has one in this group of screens. Unless noted, calls follow the shape of the dose curve; as a rule, active = well fitted curve in the direction sought with a large enough effect; inconclusive = small, poorly fitted or top-dose-only effect, or another doubt; inactive = no such curve, though single readings can be large; an effect the other way counts as inactive or inconclusive.

SMILES	IL1B secr inh	TDP1 inh	DT40 TDP1 no CPT	DT40 TDP1 CPT	TGFb SMAD3 inh	HepG2 viability
Cc1[nH][nH]c(=O)c1C(c1ccc(-c2ccc(F)cc2)o1)c1c(C)[nH][nH]c1=O	u	10%	u	u	-12%	-19%
Cc1ccc(-n2c(=O)c3c(c4cc(C)ccc4n3C)n(CC(=O)NCCC3=CCCCC3)c2=O)cc1	x	5%	-6%	-9%	-9%	-6%
Clc1ccc(CNc2ncnc3[nH]ncc23)c(Cl)c1	-54*	x	16µM*	u	1%	3%
COc1cccc(C2=NOC(C(=O)Nc3cccc(C(C)=O)c3)C2)c1OC (stereo not drawn)	-16	1%	u	u	-11%	-16%
CCC(=O)Nc1ccc(N2CCN(C(=O)c3ccccc3C)CC2)cc1	-6	1%	-15%	-20%	-10%	-4%
CCCCC(=O)Nc1sc(C(=O)N(CC)CC)c(C)c1C(=O)OC	0	-2%	18µM*	u	u	-12%
Cc1cccc(NS(=O)(=O)c2cc(OCC(N)=O)c(C)cc2Cl)c1	33	7%	u	-20%	2%	-12%
CCOc1cc(N2CCOCC2)c(OCC)cc1NC(=O)COC(=O)c1ccc(OC)c([N+](=O)[O-])c1	0	x	23µM*	15µM*	-3%	-13%
O=C(c1ccc2nc[nH]c2c1)N1CCN(c2cccc(C(F)(F)F)c2)CC1	i	5%	16µM*	u	9%	-27%
COc1ccc2c(c1)OC[C@H]1[C@H]2N2C(=O)c3cc(OC)c(OC)cc3NC(=O)[C@@]2(C)[C@H]1c1ccccc1	0	1%	16µM*	29µM*	-42%	-7%
Cc1cc(C(C)(C)C)oc1C(=O)O	7	-1%	0%	-4%	-4%	8%
COc1ccc2oc(C(=O)OCC(=O)N(C)CC(=O)Nc3ccc(C)cc3)c(C)c2c1	-1	0%	u	-1%	3%	1%
CCN(CC)S(=O)(=O)c1ccc2c(c1)N(CC(=O)N1CCC(C(N)=O)CC1)C(=O)CO2	15	3%	3%	21%	-1%	9%
Cc1ccc(S(=O)(=O)NC(C)(C)CN2CCc3ccccc3C2)cc1	39	3%	u	u	u	3%
Cc1cc(C(=O)NC2CCCc3c2cnn3-c2cccc(C)c2C)no1 (stereo not drawn)	-3	2%[56.1 µM]	16µM*	21µM*	u	-28%
CCCCCNC(=O)c1nc(-c2c(F)cccc2F)oc1-c1ccccc1	-15	x	21µM*	u	x	x
COc1ccc(C)cc1NC(=O)C1CCN(S(=O)(=O)c2ccc3c(c2)CCCN3C(C)=O)CC1	x	3%	6%	3%	-1%	2%
Cc1cccc(C)c1OCC(O)CNC(C)C (stereo not drawn)	11	-2%	-7%	-1%	16%	-37%
COc1ccc(-c2csc3nc(C)nc(N4CCCCC4)c23)cc1OC	-11	2%	15µM*	u	-3%	-7%
Cc1cccc(NC(=O)CSc2nnc(-c3ccco3)c(-c3ccco3)n2)c1	-94*	5%	18µM*	u	-29%	0%
CCc1ccc(CNC(=O)CCn2ccc3cc(S(=O)(=O)N4CCCC4)ccc32)cc1	-10	0%	u	21µM*	-7%	-22%
CCC(CC)C(=O)OCC(=O)C1(O)CCC2C3CCC4=CC(=O)CCC4(C)C3C(O)CC21C (stereo not drawn)	x	x	u	-26%	12%	4%
COc1ccc(CN2CC[C@H]3C=CC[C@@H](C(=O)Nc4ccc(Cl)cc4Cl)[C@H]3C2=O)cc1OC	x	x	u	u	u	-3%
O=C1c2ccccc2C(=O)N1OS(=O)(=O)c1ccc(F)cc1	-5	-14%	2.1µM*	2.6µM*	-18%	0%
Cc1ccc(NC(=O)COC(=O)C2CC3CCCC(C2)C3=O)c([N+](=O)[O-])c1 (stereo not drawn)	2	2%	6%	-2%	5%	4%
SMILES	IL1B secr inh	TDP1 inh	DT40 TDP1 no CPT	DT40 TDP1 CPT	TGFb SMAD3 inh	HepG2 viability
O=C(CSCc1cnn(-c2ccccc2)c1-n1cccc1)NCc1cccc(Cl)c1	x	11%	23µM*	16µM*	0%	-31%
Cc1ccc(Cl)cc1NC(=O)CN1C(=O)c2ccccc2Sc2ncccc21	x	3%	u	u	0%	-25%
CC(=O)N1CCCc2cc(S(=O)(=O)N(Cc3ccccc3)C(C)C)ccc21	x	5%	16µM*	15µM*	-20%	-30%
Cc1ccc(NC(=O)CN2C(=O)c3ccccc3Sc3ncccc32)c(C)c1	x	5%	23µM*	23µM*	-14%	2%
Cc1nc(=O)c(-c2ccccc2)c(C)n1-c1cccc(/C=C/C(=O)O)c1	11	x	0%	-1%	7%	4%
Cc1cccn2c(CNCC3OCCc4ccccc43)c(C(=O)N3CCCCC3)nc12 (stereo not drawn)	12	x	u	u	-6%	-4%
CCCn1c(C)nc2c(NCCN3CCCCC3)nc(C)nc21	x	4%	x	x	x	x
Cc1ccc(NC(=O)Cn2cc(C(=O)c3ccco3)c3ccccc32)cc1	x	3%	15µM*	u	2%	-8%
Cc1cc(C)c(C(O)c2ncc(-c3ccccc3F)[nH]2)c(C)c1 (stereo not drawn)	-20	x	u	15µM*	-12%	-34%
CCCCCCCNC(=O)C1(CC2CC(c3cccc(Br)c3)=NO2)CCN(C(=O)CCCCCBr)CC1 (stereo not drawn)	u	2%	26µM*	23µM*	u	-38%
CCCCCCCCCCC1=C(C)C(=O)C(OC)=C(OC)C1=O	x	28%	u	-9%[92.5 µM]	x	x
Cc1cc(Nc2cccc(C(F)(F)F)c2)nc2ccc(NC(=O)c3ccc(N(C)C)cc3)cc12	x	12%	4.6µM*	5.2µM*	13%	-5%
COC(=O)c1cn(C(=O)c2ccc3c(c2)OCO3)c2ccccc12	-19	x	16µM*	u	0%	-19%
Nc1nc(/C=C/c2cccnc2)nc(-c2ccccc2O)n1	-60*	2%	9.2µM*	2.9µM*	-1%	-30%
Cc1cc2nc(/N=C(\N)NC(=O)N3c4ccccc4Sc4ccccc43)nc(C)c2cc1C	-7	6%	15µM*	u	14%	9%
N=c1sccn1CC(=O)Nc1ccc([N+](=O)[O-])cc1Cl	u	x	6%	0%	0%	-4%
COC(=O)[C@@]1(Cc2ccc(F)cc2)[C@H]2c3cc(C(=O)N4CCCC4)n(CC4CC4)c3C[C@H]2CN1C(=O)c1ccccc1	0	21%	u	u	x	x
